From PubChem
The list is not random: actives were taken first. Their share in the collection is about 5.4%.
PP5 inh: PP5 (human) phosphatase inhibition; P53041; purified PP5c, OMFP substrate fluorescence; inhibition, % at 6.7 µM; actives 0.18% (n = 320,000); AID 1987;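 active = inhibition above the campaign's mean inhibition across all tested compounds plus 3 SD, cut at about 9.5% in these data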
PP1 inh: PP1-alpha (human) inhibition in PP5 counter-screen. P62136. purified PP1alpha, OMFP fluorescence. inhibition, % at 6.7 µM. actives 0.9% (n = 320,000);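 active = inhibition above the mean inhibition of all tested compounds plus 3 SD, computed separately for each screening campaign, cut at about 15% in these data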
Calb FLC: C. albicans growth modulation with fluconazole; growth inhibition, % (concentration not given with the values); C. albicans CaCi-2 (fluconazole-resistant clinical isolate) + fluconazole, Alamar Blue growth, 48 h; AID 1979; actives 0.57% (n = 300,000);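 active = growth inhibition above about 58% in most replicates, limit read from the data, passing the limit was not always enough; inconclusive = exactly half the replicates above a set limit; inactive = most replicates below a set limit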;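 note: all wells also contain fluconazole at 8 µg/ml as a sub-toxic cotreatment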
CSC inhib: cancer stem cell inhibition. cancer stem cell-like cells viability, luminescence. inhibition, % at 7.5 µM. actives 1.1% (n = 300,000). AID 2717; in the data active = inhibition above about 75%; inconclusive = no clear call, values can overlap the other calls; tested in HMLE shEcad cells
ALR H2O2 inh: human ALR oxidase inhibition via reduced H2O2; inhibition, % (concentration not given with the values); actives 3.8% (n = 290,000); purified ALR, DTT oxidation, H2O2 HRP-luminol luminescence; P55789; AID 485317;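 active = mean replicate inhibition above about 79%, with every replicate also reaching it, limit read from the data; inconclusive = only one of the two criteria met; inactive = mean below limit and not every replicate reaching it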
Target sequence (P55789 whole entry, looked up): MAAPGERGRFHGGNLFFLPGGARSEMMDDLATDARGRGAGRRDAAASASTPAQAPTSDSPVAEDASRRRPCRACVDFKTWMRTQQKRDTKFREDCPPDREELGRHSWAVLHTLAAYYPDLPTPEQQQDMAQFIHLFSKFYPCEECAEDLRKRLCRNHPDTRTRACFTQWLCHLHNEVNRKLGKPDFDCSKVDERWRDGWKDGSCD
PP1 inh confirm: human PP1 phosphatase inhibition, confirmation | shares compounds with PP1 inh | purified PP1alpha, OMFP substrate fluorescence | inhibition, % at 6.7 µM | actives 52% (n = 1,900) | AID 2358;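 active = mean PP1 inhibition above a set limit taken from the earlier primary screen, cut at about 15% in these data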
PP5 counter: inhibits human PP5 phosphatase in PP1 counter-screen | inhibition, % at 6.7 µM | actives 4% (n = 1,900) | purified PP5c, OMFP fluorescence | shares compounds with PP1 inh;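 active = mean PP5 inhibition over triplicate wells above about 9.5% taken from the earlier PP1 screen, limit read from the data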
Numbers stand for hits; - = inactive; ? = inconclusive; . = no result shown.

SMILES	PP5 inh	PP1 inh	Calb FLC	CSC inhib	ALR H2O2 inh	PP1 inh confirm	PP5 counter
CC(=O)OCC(=O)N1N=C(c2ccc3ccccc3c2)CC1c1ccccc1 (stereo not drawn)	-	-	-	-	-	.	.
Cc1ccc(C(=O)NCCCNC(=O)c2ccco2)cc1	-	-	-	-	-	.	.
O=C(O)C1=CC[C@@H](c2ccc(Cl)cc2)N(S(=O)(=O)c2ccc(Cl)cc2)[C@H]1c1cccc(Cl)c1	-	23	.	-	-	-	-
C#CCNC(=O)C1=C[C@@H](c2csc3ccccc23)C[C@@H](OCc2ccc(CO)cc2)O1	-	73	-	-	-	-	-
CC(=O)c1ccc(NS(=O)(=O)c2ccc(C)cc2)cc1	-	-	-	-	-	.	.
COc1cc(NC(=O)c2ccc(Cl)cc2)c2ncccc2c1	.	.	-	-	-	.	.
Cn1nc(C(F)(F)F)c(-c2ccccc2)c1NC(=O)c1nccnc1C(=O)O	-	25	-	-	.	-	-
COc1ccc(C(=O)Nc2ccc3c(c2)CCCN3C(=O)c2cccs2)c(OC)c1	-	-	-	-	-	.	.
Cc1ccc(-c2csc(NC(=O)CSc3nc4ccccc4[nH]3)n2)cc1	.	.	-	.	.	.	.
Cc1cc(N2C(=O)C(O)=C(C(=O)c3ccc(C)o3)C2c2cccs2)no1 (stereo not drawn)	-	-	-	-	.	.	.
O=C(CN1C(=O)S/C(=C\c2ccc(Cl)cc2)C1=O)NNC(=O)c1ccccc1O	-	18	-	-	-	-	-
C=CCn1c(SCC(N)=O)nc(C)cc1=O	-	-	-	-	-	.	.
N=c1c(C(=O)NCc2ccco2)cc2c(=O)n3ccccc3nc2n1Cc1ccc(Cl)cc1	-	18	-	-	-	-	-
Cc1ccc(S(=O)(=O)N2[C@@H](c3ccc(F)cc3)C(C(=O)O)=CC[C@H]2c2ccc(Cl)cc2)cc1	-	-	.	-	-	.	.
O=C(COC(=O)c1ccc(C(F)(F)F)cc1)Nc1cccc(S(=O)(=O)NC2=NCCCCC2)c1	.	.	.	-	-	.	.
O=C(NCCCN1CCOCC1)c1cc(S(=O)(=O)N2CCOCC2)c(Cl)cc1Cl	-	-	.	-	-	.	.
O=C(Nc1nn[nH]n1)c1cccc(Oc2ccccc2)c1	-	25.7	-	-	-	-	-
CN(C)N=Nc1nc2c(c(=O)n(C)c(=O)n2C)n1CC1CO1 (stereo not drawn)	-	-	-	-	-	.	.
Cc1ccc(/C=C(\C#N)C(=O)NCC2CCCO2)o1 (stereo not drawn)	-	-	-	-	-	.	.
Cc1ccc(NC(=O)NCC2CCN(Cc3cccc(Cl)c3)CC2)c(Cl)c1	-	27	-	-	.	-	-
Cc1ccc2nc(N3C(=O)C(O)=C(C(=O)c4ccco4)C3c3ccc(C)o3)sc2c1 (stereo not drawn)	-	26	?	-	89	25	-
NC1C2CN(c3nc4c(cc3F)c(=O)c(C(=O)O)cn4-c3ccc(F)cc3F)CC12 (stereo not drawn)	-	20	-	-	-	-	-
CCOC(=O)c1ccc(-n2c(O)c(/C=N/NC(=O)C3COc4ccccc4O3)c3ccccc3c2=O)cc1 (stereo not drawn)	-	31	-	-	-	33	-
CC1=CC(=O)c2c(O)ccc(O)c2C1=O	-	28	.	-	-	-	28
COc1cccc(/C=N/NC(=O)c2[nH]c(C)c(C(=O)N/N=C/c3cccc(OC)c3O)c2C)c1O	-	25	-	93	-	28	-
SMILES	PP5 inh	PP1 inh	Calb FLC	CSC inhib	ALR H2O2 inh	PP1 inh confirm	PP5 counter
Cc1ccc(OCC(=O)NCc2ccccc2)c([N+](=O)[O-])n1	-	-	-	-	-	.	.
CN(C)/N=C1\CCS(=O)(=O)c2sccc21	-	-	-	-	.	.	.
CCOc1ccc(N/C(SC)=C(/C#N)C(N)=O)cc1	-	-	-	-	-	.	.
O=C1C=C(O)c2cccc(O)c2C1=O	-	-	.	-	-	.	.
O=C(Nc1c(C(=O)N2CCCCC2)cnn1-c1ccccc1)c1ccccc1F	.	.	?	-	-	.	.
O=C(Nc1ccc(N2CCCC2)cc1)c1ccc2ccccc2c1	-	21	-	-	.	-	-
CCOC(=O)Cn1nc(C)c(-c2ccccc2)c1N	-	-	-	-	-	.	.
CN(C)CCN=Cc1c(O)n(Cc2ccccc2)c(=O)c2ccccc12	-	-	-	-	-	.	.
Cc1ccc(C23CC4CC(CC(NC(=O)NC(C)(C)CO)(C4)C2)C3)cc1	-	-	-	-	-	.	.
NC(=O)CC(NC(=O)c1ccc(Br)cc1)c1ccc(N2CCN(c3ccc(F)cc3)CC2)c([N+](=O)[O-])c1 (stereo not drawn)	-	21	-	-	-	-	-
COc1ccc(/C=N/NC(=O)c2ccc(NC(C)=O)cc2)cc1COc1ccc(F)cc1F	-	22	-	-	-	-	-
